Sa RN4220 lethal: kills Staphylococcus aureus RN4220; inhibition, % (no concentration beside the values); 330,000 tested, 0.33% active; S. aureus RN4220 growth, OD600, 16 h; AID 1259311; in the data active means inhibition above about 85%;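 further: plate controls were untreated cells for no effect and reference antibiotic for full effect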
Mtb hypoxia inh: inhibitors of hypoxia-regulated fluorescent reporter in Mycobacterium tuberculosis | M. tuberculosis hypoxia-regulated fluorescent reporter, fluorescence | fluorescence inhibition, % (concentration not given with the values) | 300,000 tested, 0.1% active; in the data active means fluorescence inhibition mostly above about 23%, no sharp cut-off; inactive means mostly below about 17%
ugtP null kill: growth inhibition of S. aureus ugtP deletion strain | S. aureus RN4220 ugtP deletion, OD600 growth, 16 h | growth inhibition, % (test concentration not listed) | 330,000 tested, 0.54% active; in the data active means growth inhibition above about 68%;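 further: plate controls were untreated wells for no effect and antibiotic for full effect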
SSB-PriA inh: inhibitors of Klebsiella pneumoniae PriA binding to SSB C-terminal tail. inhibition, % at 33 µM. AID 1272365. 430,000 tested, 0.6% active. AlphaScreen SSBct-PriA binding, biotinylated peptide; in the data active means inhibition mostly above about 37%, no sharp cut-off; inactive means mostly below about 20%;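 further: plate controls were negative control peptide for no effect and reference peptide for full effect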
* hit, by the source's call; x = no result shown; ! = repeats disagree. A selection: hits, their analogues and other compounds. The true share with any hit is near 1.1%.

SMILES | Sa RN4220 lethal | Mtb hypoxia inh | ugtP null kill | SSB-PriA inh
O=C(CSc1ncc(-c2ccccc2)[nH]1)Nc1nc2ccccc2s1 | x | x | x | 37*
CCOC(=O)c1sc(NC(=O)Nc2cccc(Cl)c2)cc1C | 92* | -3 | 88* | 3
O=C(NNc1ccc(O)cc1)c1ccc(Br)cc1 | 22 | 4 | 91* | -1
COc1ccc(Nc2n[nH]nc2C(=O)Nc2ccc(C)c(Cl)c2)cc1Cl | x | x | x | -4
CN(C)CCNc1ccc(CO)c2oc3ccc(O)cc3c(=O)c12 | x | x | x | 7
O=C(NCc1ccc(Cl)cc1)C(=O)NC[C@@H](c1cccs1)N1CCOCC1 | x | x | x | -2
O=C(CCc1ccccc1)NNC(=S)NC(=O)c1ccccc1 | 40 | 4 | 9 | 9
O=C(CSCc1cccc(Br)c1)N=Nc1c(O)[nH]c2ccccc12 | 8 | 10 | 3 | 22
O=C(NCc1ccc(F)cc1)C(=O)NCC1CCN(Cc2cccs2)CC1 | x | x | x | -3
CN(CC(=O)Nc1ccc(OC(F)(F)F)cc1)C(=O)c1ccc(N2CCCC2=O)cc1 | 2 | 30* | 5 | -6
CC1(C)C(/C=C/C=C/C=C/C=C2\N(CCCCS(=O)(=O)O)c3ccc4ccccc4c3C2(C)C)=[N+](CCCCS(=O)(=O)[O-])c2ccc3ccccc3c21 | x | x | x | 75*
O=C(Cc1ccc(F)cc1)NC[C@H]1CCCN1c1ccccc1 | x | x | x | 11
Cc1cc(N=Nc2ccccc2C(=O)O)c(C)c(C)c1O | 2 | 45* | 3 | 11
COc1ccc(Oc2c(-c3ccc(O)cc3O)n[nH]c2C)cc1 | 0 | 6 | -13 | 6
O=C(O)C1CCN(S(=O)(=O)c2ccc3c(c2)OCCCO3)CC1 | -1 | 10 | 5 | -1
NC(=O)c1ccccc1OCC#CCNC(=O)C1c2ccccc2Oc2ccccc21 | x | x | x | 13
CC(C)N(CC#CCNC(=O)C1CCCN(C)C1)C(C)C (configuration not stated) | x | x | x | -4
N=c1c2c(-c3ccccc3)c(-c3ccccc3)n(Cc3ccccc3)c2ncn1CCCn1ccnc1 | -6 | x | -20 | 46*
Cc1cc(OC2CN(C(=O)c3cc4ccccc4[nH]3)C2)cc(=O)n1C | x | x | x | 14
O=S(=O)(Nc1cnn([C@H]2CCOC2)c1)c1cccc(C(F)(F)F)c1 | x | x | x | -11
O=C(/C=C\c1ccccc1)NCCn1ncc2c(=O)n(Cc3cccc(Cl)c3)cnc21 | x | x | x | 10
CCOC(=O)c1sc2ccccc2c1S(=O)(=O)NCc1ccccn1 | x | x | x | 2
CCOc1cc(C(=O)NCc2nnc(SCC(=O)Nc3cc(C(F)(F)F)ccc3Cl)n2-c2cc(OC)ccc2OC)cc(OCC)c1OCC | x | x | x | -25
CCCN1CCCc2cc(CCNC(=O)COc3ccccc3F)ccc21 | x | x | x | 83*
O=C1c2ccccc2-c2nccnc21 | 4 | 0 | -1 | -2
SMILES | Sa RN4220 lethal | Mtb hypoxia inh | ugtP null kill | SSB-PriA inh
CN(C)c1ccc(-c2cc(-c3ccccc3)nc(SCC(=O)NCC3CCCO3)c2C#N)cc1 (configuration not stated) | x | x | x | 1
O=C(CSC1=Nc2cccnc2Nc2ccccc21)N1CCN(c2ccccc2)CC1 | x | x | x | 38*
O=c1c2nc(N3CCCC3)sc2c(-c2ccccc2)nn1Cc1cccc(F)c1 | x | x | x | 2
COc1ccc(Nc2ccccc2N)cc1 | -9 | x | 3 | 82*
CN(C)S(=O)(=O)c1ccc2c(c1)OCCCO2 | x | x | x | -10
O=C(O)c1ccccc1N=Nc1c(O)[nH]c(=O)[nH]c1=O | 5 | 7 | 2 | -5
c1ccc(-c2nc(-c3ccccn3)no2)cc1 | 3 | 5 | 1 | 3
CC(=O)N(Cc1ccccc1)c1ncc2c(n1)c(=O)c(C#N)c1ccccn12 | 1 | 1 | 4 | 48*
CC1CN(C(=O)NC2(C(Cl)(Cl)Cl)Oc3ccc(C(C)(C)C)cc3O2)CC(C)O1 (configuration not stated) | x | x | x | 12
Cc1cc(C)nc(NC(N)=NC(C)c2ccccc2)n1 (configuration not stated) | 6 | 24 | 94* | -10
CS(=O)(=O)c1ccccc1-c1nnc(NC(=O)c2nc3ccccc3s2)o1 | x | x | x | -18
CCC(C(=O)NC1C(=O)N2C(C(=O)O)=C(CSc3nnc(C)s3)CSC12)c1ccccc1 (configuration not stated) | 100* | x | 100* | -9
CC(C)CC(=O)NC(=S)Nc1ccc(NC(=O)c2cccs2)cc1 | 3 | x | 83* | 6
Cc1csc(NC(=O)NCCCSc2ccccc2)n1 | x | x | x | 2
Cc1csc(NN=Cc2ccccn2)n1 | 10 | 4 | -7 | 58*
Cc1cc(C)cc(N=c2c([N+](=O)[O-])nn(-c3ccc(Cl)cc3)n2O)c1 | 29 | 24 | 39 | 51*
CCC(=O)N1CCN(c2ccc(NC(=O)c3ccc([N+](=O)[O-])o3)cc2Cl)CC1 | 99* | x | 91* | -1
CN1CCN(c2cc(-c3cc(O)c4ncccc4c3)ccn2)CC1 | 3 | 12 | -6 | 67*
Cc1cccc(OCCNc2cc(N3CCN(C)CC3)ccc2[N+](=O)[O-])c1 | -1 | 10 | 2 | 6
CC(C)C[C@@H]1CN=C(N)N1C[C@@H]1CCCN1C[C@@H](C(C)C)N1C[C@@H](Cc2ccccc2)N(CCc2ccc(Cl)c(Cl)c2)C1=N | 99* | 10 | 100* | -1
CCCC(=O)NC(c1cccs1)c1cc([N+](=O)[O-])c2cccnc2c1O (configuration not stated) | 80 | 15 | 91* | 29

Source: PubChem
